This is a sample that favours compounds with a hit; in the whole collection about 4.1% have one here.
DAX1 inh-1 = blocks DAX1 repression of SF-1 activated StAR promoter. 370,000 tested, 1.1% active. AID 652010. inhibition, % at 6.8 µM. HEK293T StAR-luciferase reporter, SF-1/DAX-1 repression relief;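 active = inhibition above the mean over all tested compounds plus 3 SD, cut at about 3.6% in these data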;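 note: 0% = DAX-1 cells with DMSO and 100% = cells lacking DAX-1 with DMSO; higher inhibition means more luminescence from relief of DAX-1 repression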
hcDAF12 agonist = H. contortus DAF-12 activation, primary screen. HEK293 hcDAF-12 lit1-tk-luc reporter, luminescence; 0% DMSO, 100% Δ7-dafachronic acid. activation, % at 6.8 µM. 370,000 tested, 1.4% active. AID 652067;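 active = activation above the mean of all tested compounds plus 3 SD, cut at about 5.5% in these data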;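 note: 100% = response to 3 µM Δ7-dafachronic acid high control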
ssDAF-12 act = activates DAF-12 receptor from parasite S. stercoralis. HEK293 ssDAF-12/GRIP1 lit1-tk-luc reporter, luminescence; % of 3 µM dafachronic acid response. activation, % at 6.8 µM. 370,000 tested, 1% active. AID 652126;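 active = activation above the mean over all tested compounds plus 3 SD, cut at about 0.9% in these data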;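 note: 0% = DMSO-only wells and 100% = 3 µM delta7-dafachronic acid wells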
DAX1 inh-2 = inhibitors of human orphan nuclear receptor DAX1 (NR0B1); HEK293 Gal4-DAX1 luciferase reporter, luminescence; inhibition, % at 6.75 µM; 340,000 tested, 0.99% active;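 active = inhibition above the mean over all tested compounds plus 3 SD, cut at about 4.2% in these data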;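 note: 0% = DAX1-transfected cells with DMSO and 100% = empty-vector control cells with DMSO; inhibition shows as a rise in luminescence from relieved DAX1 repression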
hgDAF-12 ag = activates the H. glycines DAF-12 receptor ligand-binding domain | HEK293 GAL4-hgDAF12 UAS-luciferase reporter, agonist luminescence; normalized to butyrate control | 370,000 tested, 1.8% active | activation, % at 6.8 µM | AID 687014;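 active = activation above a cutoff set at the mean of all screened compounds plus 3 SD, cut at about 10% in these data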;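 note: 0% = DMSO wells and 100% = sodium butyrate wells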
LXR ag = activates human LXR-beta, counter-screen for hcDAF-12 agonists; shares compounds with hcDAF12 agonist; HEK293 Gal4-LXR tk-luc reporter, luminescence, 24 h; normalized: DMSO 0%, positive control 100%; activation, % at 6.8 µM; 3,400 tested, under 10 active;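 active = mean percent activation of the reporter above a cutoff set as the average over tested compounds plus their standard deviation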
Target sequence (P55055 whole entry, looked up, the tested form may be a part): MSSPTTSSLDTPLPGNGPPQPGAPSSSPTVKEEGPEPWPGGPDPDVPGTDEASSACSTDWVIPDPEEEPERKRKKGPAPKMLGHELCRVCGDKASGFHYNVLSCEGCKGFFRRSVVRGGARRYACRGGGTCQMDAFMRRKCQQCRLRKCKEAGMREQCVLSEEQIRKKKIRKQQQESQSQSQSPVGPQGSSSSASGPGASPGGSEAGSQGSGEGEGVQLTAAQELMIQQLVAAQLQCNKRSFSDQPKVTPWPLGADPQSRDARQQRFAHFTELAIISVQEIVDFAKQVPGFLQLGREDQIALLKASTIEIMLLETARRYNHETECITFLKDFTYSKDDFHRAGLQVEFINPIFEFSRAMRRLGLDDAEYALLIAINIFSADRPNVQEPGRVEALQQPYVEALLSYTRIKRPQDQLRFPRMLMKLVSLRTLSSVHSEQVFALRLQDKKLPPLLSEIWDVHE
hcDAF12 conf = confirmation of H. contortus DAF-12 agonists. HEK293 hcDAF-12 lit1-tk-luc reporter, luminescence; % of Δ7-dafachronic acid response. activation, % at 6.8 µM. shares compounds with hcDAF12 agonist. 3,400 tested, 61% active;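 active = mean activation across triplicate tests above the threshold derived from the earlier primary screen, cut at about 5.5% in these data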;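 note: 0% = DMSO only wells and 100% = 3 µM Δ7-dafachronic acid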
hgDAF12 ag = hgDAF-12 agonism, confirmation assay; activation, % at 6.8 µM; AID 743050; shares compounds with hgDAF-12 ag; 3,300 tested, 80% active; HEK293 GAL4-hgDAF12 luciferase reporter, agonist mode; percent of butyrate response;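 active = mean activation over triplicate wells above the hit cutoff derived from the earlier primary screen, cut at about 11% in these data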;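 note: 0% = DMSO low control and 100% = 2 mM sodium butyrate high control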
LXRb DAF12 ctr = LXR-beta agonism as DAF-12 counter-screen; activation, % at 6.8 µM; shares compounds with hgDAF-12 ag; HEK293 Gal4-LXR luciferase reporter, 24 h; 3,300 tested, under 10 active;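 active = mean activation of the triplicate above a set limit carried over from the primary screen, none filed active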
* hit, by the source's call; nt = not tested or not shown.

SMILES	DAX1 inh-1	hcDAF12 agonist	ssDAF-12 act	DAX1 inh-2	hgDAF-12 ag	LXR ag	hcDAF12 conf	hgDAF12 ag	LXRb DAF12 ctr
O/N=C/c1ccccc1OCc1ccccc1F	-1	-2	0	-1	0	nt	nt	nt	nt
Cc1csc(NC(=O)c2cnc3ccccc3n2)n1	2	15*	2.1*	-1	16*	1	14*	18*	1
Oc1ccc(/C=N/Nc2cccc(Cl)n2)c(O)c1	2	10*	2.2*	6.3*	14*	1	2	19*	1
COc1ccc2[nH]c(C(=O)Nc3cccc(C)n3)cc2c1	3.7*	7.9*	0.9*	nt	15*	2	6.2*	22*	1
O=C(Nc1ccc(Oc2ccccc2)cc1)C1CCCN1S(=O)(=O)c1cccc2cccnc12 (stereo not drawn)	-3	-6	-2	nt	-1	nt	nt	nt	nt
Cc1cc(OCc2nc3ccccc3s2)ccc1N	2	13*	2.0*	3	14*	1	14*	19*	1
CCOc1ccc(C(=O)Nc2ccccc2C(=O)O)cc1	3	8.2*	1.1*	0	18*	1	8.3*	15*	1
Cc1ccc(S(=O)(=O)NCC2CCN(C(=O)C(=O)c3cccs3)CC2)cc1	0	-1	0	nt	-1	nt	nt	nt	nt
O=C(NC1CCCC1)c1cc(-c2ccccc2Cl)on1	1	8.0*	0	1	14*	1	3	16*	1
CCOC(=O)c1c(C)nc(-c2ccccc2)nc1N	3	9.2*	1.5*	4.8*	16*	1	14*	nt	nt
Cc1ccc(C)c(NC(=S)c2ccccn2)c1	0	2	0	0	8	nt	nt	nt	nt
Cc1cccc(/C=C(\C(=O)C(=O)O)c2ccc3ccccc3n2)c1	3	11*	1.8*	1	21*	0	8.1*	14*	0
CCN(C(=O)CSc1nnc(-c2cccnc2)n1Cc1ccco1)c1ccccc1	0	-2	0	nt	0	nt	nt	nt	nt
Oc1ccc(-c2csc(Nc3ncccn3)n2)cc1	3	7.0*	0	1	18*	2	8.4*	10	1
Cc1ccc(-c2nc3cc(N)ccc3o2)cc1Br	1	6.7*	0	3	15*	2	8.0*	19*	1
c1ccc(-c2cccc(-c3ccccc3)n2)cc1	0	-2	-2	2	0	nt	nt	nt	nt
Nc1nc(Nc2ccc(Cl)cc2)nc2ccccc12	2	14*	2.5*	-1	14*	2	12*	22*	1
CCc1sc(C(=O)Nc2nccs2)cc1C	2	6.7*	0.9*	2	19*	1	6.7*	21*	1
CCc1ccccc1NNC(=O)c1cc(C)on1	0	0	-1	1	1	nt	nt	nt	nt
CC(C)(C)c1ccc(-c2nc3cc(N)ccc3o2)cc1	1	4	-1	0	8	nt	nt	nt	nt
CN(C)CC(=O)N[C@@H]1C[C@@H]2O[C@@H](CO)CC[C@@H]2O[C@@H]1CCc1ccc(-c2ccc(F)cc2)cc1	-1	-1	-1	nt	-1	nt	nt	nt	nt
O=C(O)COCc1nc2ccccc2s1	1	0	-1	2	1	nt	nt	nt	nt
CCOC(=O)c1sc2nc3c(SCCC(=O)O)cc(C(=O)c4cc(OC)ccc4O)cn3c(=O)c2c1C	-1	-1	-1	-1	5	nt	nt	nt	nt
CCc1ccc(N2C(=O)CC(N3CCN(c4ccccn4)CC3)C2=O)cc1 (stereo not drawn)	0	-2	-2	3	0	nt	nt	nt	nt
COC(=O)C1=C(C)N(Cc2cccc(C(F)(F)F)c2)C(=NCC2CC2)NC1c1cccc(Cl)c1 (stereo not drawn)	-1	0	0	nt	0	nt	nt	nt	nt
SMILES	DAX1 inh-1	hcDAF12 agonist	ssDAF-12 act	DAX1 inh-2	hgDAF-12 ag	LXR ag	hcDAF12 conf	hgDAF12 ag	LXRb DAF12 ctr
COc1ccc(C(c2c(C)[nH]n(-c3ccccc3)c2=O)c2c(C)[nH]n(-c3ccccc3)c2=O)cc1OC	-1	7.5*	-1	0	0	0	1	nt	nt
O=C(Nc1ccccc1)C(=O)c1c[nH]c2ccccc12	2	15*	4.4*	3	15*	2	17*	25*	1
COc1ccc(S(=O)(=O)Nc2ccccc2OC)cc1NC(=O)c1cc2ccccc2oc1=O	3	7.7*	0.9*	2	14*	1	4	10	0
Cc1ccc2c(c1)sc(=NC(=O)C1CC1)n2C	3	8.7*	1.7*	3	13*	1	14*	nt	nt
Cc1nn(-c2ccc(C(F)(F)F)cn2)c(C)c1Oc1ccccc1O	0	-2	-1	2	-1	nt	nt	nt	nt
Cc1ccc(NC(=O)Cc2cccc(OC(F)F)c2)c(S(=O)(=O)N2CCOCC2)c1	-1	-1	-2	nt	0	nt	nt	nt	nt
OC(c1ccc(F)cc1)c1nc(-c2cc3ccccc3o2)cs1 (stereo not drawn)	3.9*	6.6*	1.2*	nt	15*	1	4	14*	0
O=C(Nc1ccccn1)c1ccco1	1	8.5*	-1	3	3	0	2	nt	nt
Cc1cc(C(=O)N/N=C/c2c[nH]c3ccccc23)c(C)o1	1	3	1	1	8	nt	nt	nt	nt
O=C(Nc1ccccc1C(=O)O)c1ccc(NC(=O)C2CC2)cc1	-1	1	-1	-2	-1	nt	nt	nt	nt
O=C(/C=C/Nc1ccc(F)c(F)c1)c1cccs1	3	16*	1	4	15*	2	15*	23*	1
O=C(Nc1nccs1)c1sc2ccccc2c1Cl	3	15*	3.0*	-1	18*	2	16*	17*	1
N/C(=N\NC(=O)Nc1ccccc1)c1ccccn1	3	7.7*	0	nt	5	0	2	nt	nt
O=C(NC(=S)Nc1ccc(Oc2ccc(Cl)cc2)cc1)c1ccccc1	1	0	-1	-1	1	nt	nt	nt	nt
CCOc1cc(/C=C(\C#N)c2nc3ccccc3[nH]2)ccc1OC(C)C(=O)O (stereo not drawn)	-1	0	-1	2	1	nt	nt	nt	nt

Screening data as filed in PubChem BioAssay.
